These are literature values, as cited in PubChem BioAssay AID977611.

The whole screen tested about 3,900 compounds, of which about 3,900 (100%) were called active. Cut-off not given; nearly all actives show Kd up to about 4200 µM. So high a share suggests a set chosen from earlier hits. The list shows a part of the results. Starred links: 1 amine or outer side, 2 acyl side, 3 side chain; linkers in the order of their positions; H or OH if unused. Where a SMILES comes first, the peptide text is derived from it. Non-standard residues stand in square brackets, D forms with d. Residues, ends and D or L forms follow the SMILES beside them. Peptide text beside a SMILES is read from it. The star is where a group is joined. *: point of attachment. X1 = C[C@@H]1CCCN1*; Orn(CH(NH2)2) = NC(N)NCCC[C@H](N)C(=O)O; Propyl = CCC*

The data set in a line: PubChem AID 977611. The conditions noted are these: PDB protein-ligand complexes, literature Kd.

Turning to `CC[C@H](C)[C@H](NC(=O)[C@H](Cc1cnc[nH]1)NC(=O)[C@H](C)NC(=O)[C@H](CCC(N)=O)NC(=O)[C@@H](NC(=O)[C@H](CCCNC(N)N)NC(=O)[C@H](CC(C)C)NC(=O)[C@H](CC(C)C)NC(=O)[C@H](CO)NC(=O)[C@@H]1CCCN1C(=O)[C@@H](NC(=O)[C@H](CC(N)=O)NC(=O)[C@@H](N)CCCCN)[C@@H](C)CC)C(C)C)C(=O)N[C@@H](CCCNC(N)N)C(=O)N[C@@H](CCCCN)C(=O)N[C@@H](CCCCN)C(=O)N[C@@H](CCSC)C(=O)N[C@H](C(=O)O)C(C)C` (HELM PEPTIDE1{K.N.I.P.S.L.L.[NC(N)NCCC[C@H](N[*:1])C(=O)[*:2]].V.Q.A.H.I.[NC(N)NCCC[C@H](N[*:1])C(=O)[*:2]].K.K.M.V}$$$$V2.0), the Kd (commonly the constant that tells how readily two partners part at equilibrium) (protein: MYOSIN A TAIL DOMAIN INTERACTING PROTEIN, PDB entry 4aom) was 0.085 µM (active).
For `NC(=O)CC[C@H](NC(=O)CCc1ccc(-c2cc(-c3ccccc3)cs2)cc1)C(=O)N[C@@H](CCC(=O)O)C(N)=O`, the Kd (protein: Macrophage metalloelastase, PDB entry 3tsk) is 0.067 µM (active).
Consider `CCC(CC)Nc1cc(C)nc(Oc2c(C)cc(C)cc2C)c1C`, for which the dissociation constant Kd (protein: Corticotropin-releasing factor receptor 1, T4-Lysozyme chimeric construct, PDB entry 4k5y) is 0.0067 µM (active).
For `C=C/C(C)=C/[C@@]1(C)SC(=O)/C(=C(\O)C(F)(F)F)C1=O`, the Kd (protein: 3-OXOACYL-[ACYL-CARRIER-PROTEIN] SYNTHASE 1, PDB entry 4c73) is 12.1 µM (active).
As for `C=C/C(C)=C\[C@@]1(C)SC(=O)C(C(C)=O)=C1O`, the dissociation constant (Kd) is, setting by setting: (protein: 3-OXOACYL-[ACYL-CARRIER-PROTEIN] SYNTHASE 1, PDB entry 4c6u) 25.6 µM (active); (protein: 3-OXOACYL-[ACYL-CARRIER-PROTEIN] SYNTHASE 1, PDB entry 4c6v) 25.6 µM (active).
As to `CNc1nc2c(CC[C@H]3O[C@@H](OC)[C@H](O)[C@@H]3O)c3nc(N)[nH]c(=O)c3cc2[nH]1`, where the note is “protein: tRNA guanine transglycosylase (TGT), PDB entry 4leq”, the Kd was 0.288 µM (active).
As to `CNc1nc2c(CC[C@H]3O[C@@H](OC)[C@H](OC)[C@@H]3O)c3nc(N)[nH]c(=O)c3cc2[nH]1`, the dissociation constant (Kd) (protein: tRNA guanine transglycosylase (TGT), PDB entry 4lbu) was 0.276 µM (active).
For `O=C(O)c1ccc2nsnc2c1`, the Kd (protein: Pantothenate synthetase (T2A, E77G mutation), PDB entry 4ddm) was 3500 µM (active).
As for `COc1ccc([C@H]2OC[C@H](C)[C@@H]([C@@H](C)[C@@H](OC)[C@@H](C)CCC(=O)[C@H](C)[C@@H](C/C=C/N(C)C=O)OC)O2)cc1`, the Kd (protein: Actin, alpha skeletal muscle, PDB entry 4k43) was 0.132 µM (active).
`CC[C@H](C)[C@H](NC(=O)CNC(=O)[C@H](CCC(=O)O)NC(=O)[C@@H](N)CCC(=O)O)C(=O)N[C@@H](Cc1c[nH]c2ccccc12)C(=O)N[C@@H](C)C(=O)O` (H-EEGIWA-OH): the Kd (protein: RIM1? PDZ Domain, PDB entry 1zub) was 0.27 µM (active).
Take `CC(C)C[C@H](NC(=O)[C@H](Cc1ccc(O)cc1)NC(=O)[C@H](CCC(=O)O)NC(=O)[C@H](CCC(=O)O)NC(=O)[C@H](Cc1c[nH]c2ccccc12)NC(=O)[C@H](CO)NC(=O)[C@@H](NC(=O)[C@H](Cc1ccccc1)NC(=O)[C@@H](NC(=O)[C@@H](N[C@@H](C)O)[C@@H](C)O)C(C)C)[C@@H](C)O)C(=O)N[C@@H](CC(=O)O)C(=O)N[C@@H](Cc1c[nH]c2ccccc12)C(=O)N[C@H](C(N)=O)C(C)C` (H-[X1]VFTSWEEYLDWV-NH2): where the note is “protein: Proprotein convertase subtilisin/kexin type 9, PDB entry 4nmx”, the Kd is 0.66 µM (active).
For H-DDYLWGLEAGEGISDLFD-OH, the dissociation constant Kd (protein: retinoblastoma (Rb), PDB entry 1n4m) was 0.19 µM (active).
In the case of `CC1(C)Nc2nc(N)[nH]c(=O)c2N=C1C(=O)NCC(=O)NCCS(=O)(=O)C[C@H]1O[C@@H](n2cnc3c(N)ncnc32)[C@H](O)[C@@H]1O`, under “protein: 2-amino-4-hydroxy-6-hydroxymethyldihydropteridine pyrophosphokinase/dihydropteroate synthase HPPK-DHPS, PDB entry 4pzv”, the equilibrium dissociation constant (Kd) is 2 µM (active).
Take `CC(=O)N[C@H](C(=O)N1CCC[C@H]1C(=O)N1CCC[C@H]1C(=O)N1CCC[C@H]1C(=O)N[C@H](C(=O)N1CCC[C@H]1C(=O)N1CCC[C@H]1C(=O)N[C@@H](CCCNC(N)N)C(=O)N[C@@H](CCCNC(N)N)C(=O)N[C@@H](CCCNC(N)N)C(N)=O)C(C)C)C(C)C`: the dissociation constant (Kd) (protein: Grb2(N-terminal SH3 domain), PDB entry 3gbq) is 3.5 µM (active).
For H-VPPPVPPPPS-OH, where the note is “protein: Ponsin, PDB entry 2o9v”, the Kd was 288 µM (active).
Consider `C[C@H](N)C(=O)N1CCC[C@H]1C(=O)N1CCC[C@H]1C(=O)N[C@@H](CO)C(=O)N[C@@H](CC(N)=O)C(=O)N1CCC[C@H]1C(=O)N1CCC[C@H]1C(=O)N1CCC[C@H]1C(=O)N[C@@H](CCCNC(N)N)C(=O)N1CCC[C@H]1C(=O)N1CCC[C@H]1C` (H-APPSNPPP[Orn(CH(NH2)2)]P-X1), for which the Kd (protein: tandem SH3domains of p47phox, PDB entry 1ov3) is 0.19 µM (active).
For `CCCOC[C@H](NC(=O)[C@@H](NC(=O)[C@@H]1CCCN1C(=O)[C@@H](NC(=O)[C@@H](NC(C)=O)C(C)C)[C@@H](C)O)C(C)C)C(=O)N[C@H](C(=O)N[C@@H](C)C(N)=O)[C@@H](C)O` (Ac-VTPVS(Propyl)TA-NH2), where the note is “protein: UDP-N-ACETYLGLUCOSAMINE--PEPTIDE N-ACETYLGLUCOSAMINYLTRANSFERASE 110 KDA SUBUNIT, PDB entry 4cdr”, the Kd was 7.9 µM (active).
As to H-GTCVAARTRPVLSY-OH, for the setting “protein: WD REPEAT-CONTAINING PROTEIN 5, WDR5, PDB entry 4cy1”, the dissociation constant (Kd) is 0.181 µM (active).
In the case of H-GGRRPYIL-OH, the dissociation constant (Kd) (protein: Neurotensin Receptor 1 Mutant TM86V Delta-IC3A, PDB entry 3zev) was 0.0023 µM (active).
